# Source: PubChem BioAssay AID1458 (National Center for Advancing Translational Sciences (NCATS), 2008)
# Among all 210,000 compounds or so, about 5,900 (2.8%) were called active. About 5% were inconclusive and are not listed. This is one part of a sample in which actives are shown more often than they occur. A number with no mark means an inactive call. Calls come from the whole dose curve; as a rule, active = well fitted activation curve with a large enough effect; inconclusive = small, poorly fitted or top-dose-only effect; inactive = no such curve, though single readings can be large or run the other way.
# Assay: qHTS Assay for Enhancers of SMN2 Splice Variant Expression; note: nearly all actives have a fitted effect of over 55% in size; for activity change, positive = activation: % of control where 0% means no effect
# Conditions: HEK293 SMN2-luciferase splicing reporter, luminescence, 30-36 h; series mostly up to 46.1 µM; activity change, positive = activation: at the top concentration
# Outline: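 HEK293 cells carry an SMN2 […]–luciferase reporter in which exon 7 inclusion puts luciferase in frame. Cells were plated 10-12 h before compound addition, then incubated 30-36 h at 37C. ONE-Glo luminescence was read; sodium butyrate at 4.5 mM final served as control.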
# Potency is the fitted concentration of half-maximal effect.
SMILES,"activity change, positive = activation",Potency
CCOC(=O)c1ccc(NC(=O)Cn2c(=O)n(-c3ccc(C)cc3)c(=O)c3c2cnn3C)cc1,-2.66%,
Cn1c(COc2ccccc2C(C)(C)C)nc2ccccc21,0.0855%,
COc1ccc2c(c1)CCc1c(C(=O)Nc3c(C)n(C)n(-c4ccccc4)c3=O)noc1-2,-28%,
CCOc1c(CNCc2ccc(C(=O)O)cc2)cccc1OC,0.734%,
Cn1c(CC(=O)Nc2ccccc2)nnc1SCC(=O)c1ccccc1,-15.5%,
O=C(NC1=NCCS1)[C@H](Cc1ccccc1)N1C(=O)c2ccccc2C1=O,-21.6%,
C=CCN(c1ccc(C(=O)Nc2cc(C)cc(C)c2)cc1)S(C)(=O)=O,-19.8%,
CC(=O)c1sc(N/N=C/c2ccc(C(C)C)cc2)nc1C,,17.8 µM (active)
OCCNc1nc2ccccc2[nH]1,-20.5%,
CCOC(=O)c1ccccc1NC(=O)c1nn(-c2ccc(OC)c(Cl)c2)c(=O)c2c1c1ccccc1n2C,-6.12%,
CCOc1cccc(C(=O)Nc2cccnc2)c1,7.59%,
O=C(NCc1ccccn1)c1c(O)c2c([nH]c1=O)CCCC2,-17.7%,
CNC(=S)N1N=C(c2ccccc2)CC1c1ccc(Br)cc1 (centres undefined),-10.1%,
COc1cccc(CNC(=O)c2cc(=O)[nH]c3ccc(S(=O)(=O)N4CCCCC4)cc23)c1,2.53%,
CSc1ccc(CCNC(=O)c2cnn(-c3ccccc3)c2-n2cccc2)cc1,-6.66%,
Cc1cccc(C)c1Nc1nnc(SCC(=O)Nc2sccc2C#N)s1,13.8%,
COC(=O)c1sc(NC(=O)c2csc3c2CCCC3)nc1C,,2.51 µM (active)
CCOc1cc(C2c3c(-c4ccc(Br)cc4)n[nH]c3C(=O)N2c2ccc(Cl)cc2)ccc1O (centres undefined),-31.4%,
CSc1ccc(NC(=O)Cn2nnnc2-c2ccccc2F)cc1,-1.68%,
Nc1nc(NCCCN2CCOCC2)nc(Nc2ccccc2)c1[N+](=O)[O-],12.2%,
Cc1cc(Nc2ccccc2)n(C(=O)c2ccc(N)cc2)n1,,11.2 µM (active)
CC(=O)N1CCc2cc(S(=O)(=O)NC(Cc3ccccc3)C(=O)NCc3ccc(C)cc3)ccc21 (centres undefined),-2.94%,
COc1ccc(CCNC(=O)CCCn2c(=O)c3ccccc3n(Cc3ccc(C)cc3)c2=O)cc1OC,-6.14%,
Fc1ccc2nc(Nc3nc4c(s3)CCCC4)sc2c1,,14.1 µM (active)
Cc1cccc(-n2c(C)cc(/C=N/NC(N)=S)c2C)c1,2.47%,
Cc1oc(C)c2c(=O)cc(-c3ccc4c(c3)OCO4)cc(OC(=O)c3ccc(Cl)cc3)c12,2.7%,
Cc1cc(NC(=O)CCC2COc3ccccc3O2)no1 (centres undefined),,12.6 µM (active)
Oc1ccc(/C=N/NC2=NCCCCC2)c(O)c1,,12.6 µM (active)
Cc1ccc(-c2ccc(CCC(=O)O)n2-c2ccc(C(N)=O)cc2)cc1,1.29%,
